# Data: the supplement of paper PMC8728848
# About 410 targets per protein were measured; listed, in parts, are those with the strongest signals and a random draw of the rest.
# Experiments:
# Test in all cases: glycan array binding signal (z-score within array); higher = stronger binding
# Conditions in all cases: glycan notation: IUPAC condensed, linker removed
# Neu5Ac(a2-3)Gal(b1-4)Glc = tested on: Neu5Ac(a2-3)Gal(b1-4)Glc
# Method in brief: (§1)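 Arrays were curated from the Consortium for Functional Glycomics database, 3228 in total, and kept only where the protein sequence was available. Binding is expressed as a within-array Z-score. This score was averaged across arrays of the same protein sequence at different concentrations or buffers and across linkers, and negative values can be read as non-binding.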
# [1] = tested on: Neu5Ac(a2-3)Gal(b1-4)[Fuc(a1-3)]GlcNAc
# Method in brief: as §1
# [2] = tested on: Neu5Ac(a2-3)Gal(b1-4)GlcNAc(b1-3)Gal(b1-4)[Fuc(a1-3)]GlcNAc
# Method in brief: as §1
# [3] = tested on: Neu5Ac(a2-3)Gal(b1-4)GlcNAc(b1-6)GalNAc
# Method in brief: as §1
# [4] = tested on: Neu5Ac(a2-3)Gal(b1-4)GlcNAc6S
# Method in brief: as §1
# [5] = tested on: Neu5Ac(a2-3)Gal(b1-4)[Fuc(a1-3)]GlcNAc(b1-3)Gal(b1-4)GlcNAc
# Method in brief: as §1
# [6] = tested on: Neu5Ac(a2-3)Gal(b1-4)[Fuc(a1-3)]GlcNAc(b1-6)[Neu5Ac(a2-3)Gal(b1-3)]GalNAc
# Method in brief: as §1
# [7] = tested on: Neu5Ac(a2-3)Gal(b1-4)[Fuc(a1-3)]GlcNAc(b1-6)[Gal(b1-3)]GalNAc
# Method in brief: as §1
# [8] = tested on: Neu5Ac(a2-3)Gal(b1-4)GlcNAc(b1-3)Gal
# Method in brief: as §1
# [9] = tested on: Neu5Ac(a2-3)Gal(b1-4)[Fuc(a1-3)]GlcNAc(b1-3)GalNAc
# Method in brief: as §1
# [10] = tested on: Neu5Ac(a2-3)Gal(b1-4)GlcNAc(b1-3)Gal(b1-4)GlcNAc(b1-3)Gal(b1-4)GlcNAc
# Method in brief: as §1
# [11] = tested on: Neu5Ac(a2-3)Gal(b1-4)GlcNAc
# Method in brief: as §1
# [12] = tested on: Neu5Ac(a2-3)Gal(b1-4)GlcNAc(b1-3)Gal(b1-4)GlcNAc(b1-2)Man(a1-3)[Neu5Ac(a2-3)Gal(b1-4)GlcNAc(b1-3)Gal(b1-4)GlcNAc(b1-2)Man(a1-6)]Man(b1-4)GlcNAc(b1-4)GlcNAc
# Method in brief: as §1
# [13] = tested on: Neu5Ac(a2-3)Gal(b1-4)GlcNAc(b1-3)Gal(b1-4)GlcNAc(b1-3)Gal(b1-4)GlcNAc(b1-2)Man(a1-3)[Neu5Ac(a2-3)Gal(b1-4)GlcNAc(b1-3)Gal(b1-4)GlcNAc(b1-3)Gal(b1-4)GlcNAc(b1-2)Man(a1-6)]GalNAc
# Method in brief: as §1
# [14] = tested on: Neu5Ac(a2-3)Gal(b1-4)GlcNAc(b1-3)Gal(b1-4)GlcNAc(b1-3)GalNAc
# Method in brief: as §1
# [15] = tested on: Neu5Ac(a2-3)Gal(b1-4)GlcNAc(b1-6)[Gal(b1-3)]GalNAc
# Method in brief: as §1
# [16] = tested on: Neu5Ac(a2-3)Gal(b1-4)[Fuc(a1-3)]GlcNAc(b1-3)Gal(b1-4)[Fuc(a1-3)]GlcNAc(b1-3)Gal(b1-4)[Fuc(a1-3)]GlcNAc
# Method in brief: as §1
# [17] = tested on: Neu5Ac(a2-3)Gal(b1-4)GlcNAc(b1-3)GalNAc
# Method in brief: as §1
# [18] = tested on: Neu5Ac(a2-3)Gal(b1-4)[Fuc(a1-3)]GlcNAc(b1-3)Gal(b1-4)[Fuc(a1-3)]GlcNAc(b1-3)Gal(b1-4)Glc
# Method in brief: as §1
# [19] = tested on: Neu5Ac(a2-3)Gal(b1-4)[Fuc(a1-3)]GlcNAc6S(b1-3)Gal(b1-4)Glc
# Method in brief: as §1
substance,measurement,setting,value
"MIC3-MAR1b (Eimeria tenella), B6VCV4",glycan array binding signal (z-score),Neu5Ac(a2-3)Gal(b1-4)Glc,-0.453
same,glycan array binding signal (z-score),[1],-0.346
LcI (Legionella pneumophila),glycan array binding signal (z-score),[2],-0.717
same,glycan array binding signal (z-score),[3],3.79
same,glycan array binding signal (z-score),[4],-0.956
same,glycan array binding signal (z-score),[5],0.401
Actinohivin (Actinomycete K97),glycan array binding signal (z-score),Neu5Ac(a2-3)Gal(b1-4)Glc,0.053
same,glycan array binding signal (z-score),[6],-0.02
AgI/IIC123-GFP (Streptococcus mutans),glycan array binding signal (z-score),[7],0.09
"Wza (Escherichia coli), P0A930",glycan array binding signal (z-score),[8],2.81
same,glycan array binding signal (z-score),[9],1.12
"BambL (Burhholderia ambifaria), Q0B4G1",glycan array binding signal (z-score),[10],-0.313
Epa22,glycan array binding signal (z-score),[4],0.274
same,glycan array binding signal (z-score),[11],0.352
same,glycan array binding signal (z-score),[6],0.118
AgI/II Vhelical-GFP (Streptococcus mutans),glycan array binding signal (z-score),[12],1.8
same,glycan array binding signal (z-score),[13],-0.031
same,glycan array binding signal (z-score),[14],0.5
same,glycan array binding signal (z-score),[15],-0.273
same,glycan array binding signal (z-score),[16],-0.178
same,glycan array binding signal (z-score),[6],-0.178
"SiiE (Salmonella typhimurium), A0A0H3NVH0",glycan array binding signal (z-score),[10],-0.456
same,glycan array binding signal (z-score),[17],-1.98
same,glycan array binding signal (z-score),Neu5Ac(a2-3)Gal(b1-4)Glc,2.39
same,glycan array binding signal (z-score),[1],0.224
"MIC3-MAR5 (Eimeria tenella), B6VCV4",glycan array binding signal (z-score),[18],0.92
same,glycan array binding signal (z-score),[19],2.08
"SpGH101 (Streptococcus pneumoniae), Q8DR60",glycan array binding signal (z-score),[8],-0.209
same,glycan array binding signal (z-score),[9],1.68
